# Where “and” joins values, the source holds several entries; their conditions need not be identical. Identical values can stand only once. Inconclusive results are not listed. Calls of active or inactive are those of the source. Unless noted, calls follow the shape of the full dose curve.
# How the values were obtained:
# [1] = biological target: Cytochrome P450 3A4 (Homo sapiens) (UniProt P08684); test: qHTS Assay for Inhibitors and Substrates of Cytochrome P450 3A4 (AID 884; active = well fitted curve in the direction sought with a large enough effect; an effect the other way counts as inactive or inconclusive; also: potency is read from the fitted curve at half-maximal effect; nearly all actives have a fitted effect of over 50% in size)
# In short: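 20 nM human CYP3A4 with 25 uM Luciferin-PPXE (at KM) in 200 mM KPO4, preincubated 10 min with compound; NADPH regeneration started a 60 min RT reaction. Luciferin detected by luminescence, normalized to 57 uM ketoconazole as full inhibition.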
# [2] = biological target: Bile acid receptor (Homo sapiens) (UniProt Q96RI1); test: qHTS assay for small molecule agonists of farnesoid X receptor signaling (AID 588527); conditions: HEK293T FXR-UAS-bla, beta-lactamase ratio, 16 h; activation: stronger effect = higher value;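 also: series mostly up to about 77 µM; 0% = vehicle basal and 100% = reference agonist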
# In short: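 Agonist-mode beta-lactamase reporter in GeneBLAzer FXR-UAS-bla HEK293T cells, titration up to 92 uM, 16 h exposure at 37 C, CCF4 fluorescence. Response scaled to DMSO (0%) and 100 uM chenodeoxycholic acid (100%), then Hill-fitted for EC50 and efficacy.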
# [3] = qHTS assay for small molecule agonists of retinoid X receptor alpha signaling (AID 588544); conditions: HEK293T RXRa-UAS-bla, beta-lactamase reporter, 18 h; 530 nm emission;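 as to activation: 0% = DMSO basal wells and 100% = reference agonist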
# [4] = biological target: Retinoic acid receptor RXR-alpha (Homo sapiens) (UniProt P19793); test: as above
# [5] = biological target: Peroxisome proliferator-activated receptor delta (Homo sapiens) (UniProt Q03181); test: qHTS assay for small molecule agonists of peroxisome proliferator-activated receptor delta signaling (AID 588534);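 also: 0% = DMSO basal wells and 100% = positive control agonist at 10 µM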
# In short: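 Reporter cells were plated and held 5 hrs at 37 C before compounds were added. After 18 hrs at 37 C, CCF4 dye was loaded for 2 hrs at RT and fluorescence measured.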
# [6] = qHTS assay for small molecule antagonists of peroxisome proliferator-activated receptor delta signaling (AID 588535; active = well fitted inhibition curve with a large enough effect in the signal ratio, with a control signal flat, not every such curve was filed as active; the % refers to the signal ratio;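 as to max response: cells co-treated with a PPAR-delta agonist as stimulator during compound exposure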); conditions: HEK293T PPARd-UAS-bla, beta-lactamase FRET ratio, 18 h; 460 nm channel
# In short: (§1)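 GeneBLAzer PPAR-delta-UAS-bla HEK293T cells in medium with 2% charcoal/dextran FBS were preincubated 5 hrs at 37 C, then given compounds, incubated 18 hrs at 37 C, and read by CCF4 beta-lactamase fluorescence; IC50 from Hill fits.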
# [7] = biological target: Peroxisome proliferator-activated receptor delta (Homo sapiens) (UniProt Q03181); test: as above
# In short: as §1
# [8] = biological target: Peroxisome proliferator-activated receptor gamma (Homo sapiens) (UniProt P37231); test: qHTS assay for small molecule agonists of peroxisome proliferator-activated receptor gamma signaling (AID 588536; active = well fitted curve in the direction sought with a large enough effect in the signal ratio, with a control signal flat, not every such curve was filed as active; the % refers to the signal ratio;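 also: 0% = DMSO basal wells and 100% = rosiglitazone at 2 µM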)
# In short: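 Ratiometric blue/green fluorescence (405 nm excitation; 460 and 530 nm emission) from CCF4-loaded HEK293 reporter cells serves as signal. Exposure to test compounds lasts 16 h at 37 C in medium containing 1% charcoal/dextran-treated serum.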
# [9] = biological target: Vitamin D3 receptor (Homo sapiens) (UniProt P11473); test: qHTS assay for small molecule antagonists of vitamin D receptor signaling (AID 588541);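 also: receptor activated by calcitriol during compound treatment; series mostly up to about 77 µM; % is scaled to controls: 0 for no effect and ±100 for the full control effect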
# In short: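 VDR-UAS-bla HEK293T cells (2000/well, 2% charcoal-stripped FBS) were treated with titrated compounds plus 1-alpha,25-dihydroxyvitamin D3 (50 nM or 3 nM final) for 16 h at 37 C. CCF4 beta-lactamase fluorescence was read; Hill fits gave IC50.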
# [10] = biological target: Vitamin D3 receptor (Homo sapiens) (UniProt P11473); test: qHTS assay for small molecule agonists of vitamin D receptor signaling (AID 588543);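 also: 0% = DMSO basal and 100% = reference agonist control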
# In short: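 VDR-UAS-bla HEK293T cells, 2000/well, 2% charcoal-stripped FBS; compound titration 16 h at 37 C; CCF4 beta-lactamase ratio read. Normalized to 50 nM 1-alpha,25-dihydroxyvitamin D3 (100%) and DMSO; Hill fit gives EC50, efficacy.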
# [11] = biological target: Thyroid hormone receptor beta (Homo sapiens) (UniProt P10828); test: qHTS assay for small molecule agonists of thyroid hormone receptor beta signaling (AID 588545);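 also: 0% = DMSO only and 100% = 10 nM T3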
# In short: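 Efficacy and EC50 values derive from Hill fits of qHTS titration data, normalized to 10 nM T3 and DMSO-only wells. HEK 293 reporter cells were stimulated for 18 hrs at 37 C, with beta-lactamase activity measured by CCF4 fluorescence.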
# [12] = qHTS assay for small molecule antagonists of retinoid X receptor alpha signaling (AID 588546; active = well fitted inhibition curve with a large enough effect in the signal ratio, with a control signal flat, not every such curve was filed as active; the % refers to the signal ratio;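 also: cells stimulated with 9-cis-retinoic acid as agonist; % is scaled to controls: 0 for no effect and ±100 for the full control effect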); conditions: HEK293T RXRa-UAS-bla, beta-lactamase ratio, antagonist mode; measured here: W530 green channel, cytotoxicity proxy
# In short: (§2)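 Beta-lactamase reporter inhibition, read as CCF4 fluorescence ratio (ex 405, em 460/530 nm) after 2 h at RT. HEK293T UAS-bla cells, 2500/well, were stimulated with 9-cis-RA at 500 or 100 nM final alongside test compound for 18 h at 37 C.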
# [13] = biological target: Retinoic acid receptor RXR-alpha (Homo sapiens) (UniProt P19793); test: as above; conditions: HEK293T RXRa-UAS-bla, beta-lactamase ratio, antagonist mode
# In short: as §2
# [14] = biological target: Thyroid hormone receptor beta (Homo sapiens) (UniProt P10828); test: qHTS assay for small molecule antagonists of thyroid hormone receptor beta signaling (AID 588547; active = well fitted inhibition curve with a large enough effect in the signal ratio, with a control signal flat, not every such curve was filed as active; the % refers to the signal ratio;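 also: cells stimulated with 0.4 nM T3 agonist during compound exposure; series mostly up to about 77 µM; % is scaled to controls: 0 for no effect and ±100 for the full control effect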); conditions: TR-UAS-bla HEK293, beta-lactamase ratio, antagonist mode, 18 h
# In short: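 TR-UAS-bla GripTite HEK293 cells in 2% charcoal/dextran FBS medium were preincubated 4 h at 37 C, given compound (0.59 nM to 92 uM) plus 0.4 nM T3 (final) for 18 h, then CCF4 for 2 h at RT; Hill fit gave IC50.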
# [15] = qHTS assay for small molecule agonists of the antioxidant response element (ARE) signaling pathway (AID 651741; active = well fitted activation curve with a large enough effect in the signal ratio; the % refers to the signal ratio; also: potency is read from the fitted curve at half-maximal effect)
# In short: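 ARE-bla HepG2 cells (beta-lactamase reporter under ARE control) were plated at 2,000 cells/well, preincubated 5 h at 37 C/5% CO2, then treated with DMSO-dissolved compounds for 16 h at 37 C; LiveBLAzer B/G FRET substrate added, fluorescence read after 2 h at room temperature.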
# [16] = qHTS assay for small molecule activators of the p53 signaling pathway (AID 651743; active = well fitted activation curve with a large enough effect in the signal ratio, not every such curve was filed as active; the % refers to the signal ratio; also: series mostly up to about 92 µM; % of control where 0% means no effect); conditions: HCT-116 p53RE-bla, beta-lactamase FRET ratio, 16 h; activation: stronger effect = higher value
# In short: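 p53RE-bla HCT-116 cells with a stably integrated beta-lactamase reporter under p53 response elements were plated, rested 5 hours at 37 C/5% CO2, then exposed to compounds in DMSO for 16 hours at 37 C. LiveBLAzer B/G FRET substrate was read after 2 hours at room temperature.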
# [17] = qHTS assay for environmental chemicals that activate the Aryl hydrocarbon Receptor (AhR) signaling pathway (AID 651777; active = well fitted curve in the direction sought with a large enough effect; an effect the other way counts as inactive or inconclusive; also: % of control where 0% means no effect; nearly all actives have a fitted effect of over 15% in size); conditions: 1A2-DRE human hepatoma cells, luciferase, 24 h; activation: stronger effect = higher value
# In short: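 Human hepatoma 1A2-DRE cells, stably carrying a dioxin response element and CYP1A2 promoter driving luciferase, were exposed to compounds for 24 hr at 37 C and 5% CO2. Luciferase signal was then read after 30 min One-Glo at room temperature.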
# [18] = biological target: Peroxisome proliferator-activated receptor alpha (Homo sapiens) (UniProt Q07869); test: qHTS assay for small molecule agonists of the peroxisome proliferator-activated receptor alpha (PPARalpha) signaling pathway (AID 651778; active = well fitted curve in the direction sought with a large enough effect; an effect the other way counts as inactive or inconclusive; also: % of control where 0% means no effect); conditions: PathHunter PPARalpha complementation, chemiluminescence, 6 h; max response: stronger effect = higher value
# In short: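 Cells plated at 2,000/well and held overnight at 37 C, 5% CO2, then compound added by pin tool for 6 hr; after PathHunter detection reagent and 60 min at room temperature, chemiluminescence from enzyme complementation was read.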
# [19] = qHTS assay for small molecule agonists of the antioxidant response element (ARE) signaling pathway measured by Nrf2-dependant transcriptional activity (AID 720636; active = well fitted curve in the direction sought with a large enough effect in the repeat runs; an effect the other way counts as inactive or inconclusive; also: % of control where 0% means no effect)
# In short: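 ARE-luc HepG2 cells carrying an Nrf2-responsive luciferase reporter were plated in medium with 1% dialyzed FBS, left 6 hr at 37 C to attach, then exposed to compound for 16 hr. Luciferase luminescence was read after ONE-Glo addition.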
# [20] = qHTS assay for small molecule agonists of the antioxidant response element (ARE) signaling pathway measured by Nrf2-dependant transcriptional activity - cell viability counter screen (AID 720653; active = well fitted curve in the direction sought with a large enough effect in the repeat runs; an effect the other way counts as inactive or inconclusive; also: % is scaled to controls: 0 for no effect and ±100 for the full control effect); conditions: ARE-bla HepG2 viability, CellTiter-Glo ATP luminescence, 16 h; max response: stronger effect = lower value
# In short: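 ARE-bla HepG2 cells (2,000/well) rested 5 hrs at 37C/5% CO2, then exposed to compounds in DMSO for 16 hrs. Viability was read in the same wells as intracellular ATP by luminescence, 30 min at room temperature after reagent addition.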
# [21] = qHTS assay for cell viability of HEK293 cells (AID 743288; active = well fitted curve in the direction sought with a large enough effect; an effect the other way counts as inactive or inconclusive; also: % is scaled to controls: 0 for no effect and ±100 for the full control effect; nearly all actives have a fitted effect of over 50% in size); conditions: ATP luminescence (CellTiter-Glo), 18 h; max response: stronger effect = lower value
# In short: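 Parental HEK293 cells, 2,000 per well, preincubated at least 5 h at 37 C, then exposed to compounds in DMSO for 18 h at 37 C. Viability by CellTiter-Glo ATP luminescence after 30 min at room temperature.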
# [22] = qHTS assay for cell viability of the p53RE-bla HCT-116 cell line (AID 743292; active = well fitted curve in the direction sought with a large enough effect; an effect the other way counts as inactive or inconclusive; also: % is scaled to controls: 0 for no effect and ±100 for the full control effect; nearly all actives have a fitted effect of over 55% in size)
# In short: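 CellSensor p53RE-bla HCT-116 cells, 4,000/well, preincubated 5 h at 37 C, then exposed to compounds in DMSO for 16 h at 37 C. Viability read as CellTiter-Glo luminescence (intracellular ATP) after 30 min at room temperature.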
# [23] = biological target: Voltage-gated inwardly rectifying potassium channel KCNH2 (Homo sapiens) (UniProt Q12809); test: qHTS Assay for Small Molecule Inhibitors of the Human hERG Channel Activity (AID 588834; active = well fitted curve in the direction sought with a large enough effect; an effect the other way counts as inactive or inconclusive;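 also: top concentration of the series differs between compounds; % is scaled to controls: 0 for no effect and ±100 for the full control effect; lower thallium flux fluorescence means stronger hERG block; nearly all actives have a fitted effect of over 50% in size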)
# In short: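 U2OS cells BacMam-transduced with hERG, 2000 cells/well, compound ~10 min at 37 °C before stimulation buffer. FluxOR thallium flux fluorescence read kinetically on FDSS; decrease indicates block; AC50 from Hill fits.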
# [24] = qHTS assay for small molecule antagonists of the retinoid-related orphan receptor gamma (ROR-gamma) signaling pathway - cell viability counter screen (AID 720652; active = well fitted curve in the direction sought with a large enough effect in the repeat runs; an effect the other way counts as inactive or inconclusive)
# In short: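 Cytotoxicity is quantified via intracellular ATP (CellTiter-Glo luminescence) in doxycycline-induced CHO ROR response element-luciferase reporter cells treated with compound for 16 hr at 37 C, 5% CO2.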
# Chain of Bile acid receptor (Homo sapiens) (Q96RI1 whole entry, looked up): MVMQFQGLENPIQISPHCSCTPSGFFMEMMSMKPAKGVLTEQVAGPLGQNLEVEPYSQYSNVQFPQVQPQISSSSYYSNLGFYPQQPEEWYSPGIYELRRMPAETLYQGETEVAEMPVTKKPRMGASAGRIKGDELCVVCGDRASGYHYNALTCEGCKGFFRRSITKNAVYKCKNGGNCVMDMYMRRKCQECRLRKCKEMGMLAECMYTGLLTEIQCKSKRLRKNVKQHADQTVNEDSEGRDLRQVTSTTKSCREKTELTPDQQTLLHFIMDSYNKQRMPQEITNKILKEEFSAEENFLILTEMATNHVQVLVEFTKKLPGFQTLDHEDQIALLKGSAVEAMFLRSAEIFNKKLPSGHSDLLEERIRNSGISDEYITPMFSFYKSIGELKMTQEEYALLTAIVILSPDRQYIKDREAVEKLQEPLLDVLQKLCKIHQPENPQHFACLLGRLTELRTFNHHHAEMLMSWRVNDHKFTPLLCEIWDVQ
# Chain of Peroxisome proliferator-activated receptor delta (Homo sapiens) (Q03181 whole entry, looked up): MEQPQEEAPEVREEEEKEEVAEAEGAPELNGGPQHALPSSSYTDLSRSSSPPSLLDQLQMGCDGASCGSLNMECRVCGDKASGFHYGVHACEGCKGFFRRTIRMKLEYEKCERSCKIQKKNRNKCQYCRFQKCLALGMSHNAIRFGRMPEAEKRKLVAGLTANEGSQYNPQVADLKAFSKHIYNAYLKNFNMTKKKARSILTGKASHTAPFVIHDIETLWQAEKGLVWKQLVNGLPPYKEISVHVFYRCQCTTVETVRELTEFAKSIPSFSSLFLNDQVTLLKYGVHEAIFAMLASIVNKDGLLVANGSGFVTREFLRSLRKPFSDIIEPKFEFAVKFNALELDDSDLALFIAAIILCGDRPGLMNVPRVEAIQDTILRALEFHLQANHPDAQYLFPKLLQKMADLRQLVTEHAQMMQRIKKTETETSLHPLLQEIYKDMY
# Chain of Retinoic acid receptor RXR-alpha (Homo sapiens) (P19793 whole entry, looked up): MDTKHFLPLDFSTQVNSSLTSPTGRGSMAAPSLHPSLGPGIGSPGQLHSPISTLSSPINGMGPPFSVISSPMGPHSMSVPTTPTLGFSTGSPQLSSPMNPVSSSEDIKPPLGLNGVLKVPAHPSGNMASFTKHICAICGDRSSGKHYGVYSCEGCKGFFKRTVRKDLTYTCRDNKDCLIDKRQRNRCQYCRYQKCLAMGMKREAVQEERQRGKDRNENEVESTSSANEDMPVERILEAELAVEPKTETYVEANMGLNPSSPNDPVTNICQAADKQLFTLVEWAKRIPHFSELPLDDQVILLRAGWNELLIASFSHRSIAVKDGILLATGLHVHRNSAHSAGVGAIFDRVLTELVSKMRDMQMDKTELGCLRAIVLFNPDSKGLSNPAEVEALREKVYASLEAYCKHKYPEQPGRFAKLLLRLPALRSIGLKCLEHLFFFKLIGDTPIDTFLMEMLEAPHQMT
# Chain of Thyroid hormone receptor beta (Homo sapiens) (P10828 whole entry, looked up): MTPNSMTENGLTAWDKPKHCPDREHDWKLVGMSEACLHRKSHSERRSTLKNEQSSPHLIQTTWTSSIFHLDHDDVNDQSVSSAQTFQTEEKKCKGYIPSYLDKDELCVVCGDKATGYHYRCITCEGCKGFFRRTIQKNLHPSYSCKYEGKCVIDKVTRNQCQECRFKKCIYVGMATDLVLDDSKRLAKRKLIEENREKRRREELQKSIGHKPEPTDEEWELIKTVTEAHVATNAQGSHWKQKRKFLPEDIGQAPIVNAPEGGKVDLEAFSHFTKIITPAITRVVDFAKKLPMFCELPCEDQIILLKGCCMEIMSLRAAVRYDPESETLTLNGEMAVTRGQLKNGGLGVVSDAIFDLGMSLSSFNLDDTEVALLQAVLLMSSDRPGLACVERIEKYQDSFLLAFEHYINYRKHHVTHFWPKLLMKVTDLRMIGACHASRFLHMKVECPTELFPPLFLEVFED
# Chain of Vitamin D3 receptor (Homo sapiens) (P11473 whole entry, looked up): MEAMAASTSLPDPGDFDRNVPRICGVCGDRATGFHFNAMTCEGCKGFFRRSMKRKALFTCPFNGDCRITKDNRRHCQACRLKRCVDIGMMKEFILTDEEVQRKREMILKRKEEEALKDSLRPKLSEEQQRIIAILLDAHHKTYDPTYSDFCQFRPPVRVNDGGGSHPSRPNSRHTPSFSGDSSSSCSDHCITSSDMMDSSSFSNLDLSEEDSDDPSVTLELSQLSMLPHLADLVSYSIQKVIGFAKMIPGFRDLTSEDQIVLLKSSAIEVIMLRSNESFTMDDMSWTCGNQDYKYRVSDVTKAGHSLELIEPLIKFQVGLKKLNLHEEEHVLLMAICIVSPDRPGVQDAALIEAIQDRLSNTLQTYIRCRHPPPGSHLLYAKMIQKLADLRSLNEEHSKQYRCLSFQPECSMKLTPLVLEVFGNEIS
# Chain of Voltage-gated inwardly rectifying potassium channel KCNH2 (Homo sapiens) (Q12809 whole entry, looked up): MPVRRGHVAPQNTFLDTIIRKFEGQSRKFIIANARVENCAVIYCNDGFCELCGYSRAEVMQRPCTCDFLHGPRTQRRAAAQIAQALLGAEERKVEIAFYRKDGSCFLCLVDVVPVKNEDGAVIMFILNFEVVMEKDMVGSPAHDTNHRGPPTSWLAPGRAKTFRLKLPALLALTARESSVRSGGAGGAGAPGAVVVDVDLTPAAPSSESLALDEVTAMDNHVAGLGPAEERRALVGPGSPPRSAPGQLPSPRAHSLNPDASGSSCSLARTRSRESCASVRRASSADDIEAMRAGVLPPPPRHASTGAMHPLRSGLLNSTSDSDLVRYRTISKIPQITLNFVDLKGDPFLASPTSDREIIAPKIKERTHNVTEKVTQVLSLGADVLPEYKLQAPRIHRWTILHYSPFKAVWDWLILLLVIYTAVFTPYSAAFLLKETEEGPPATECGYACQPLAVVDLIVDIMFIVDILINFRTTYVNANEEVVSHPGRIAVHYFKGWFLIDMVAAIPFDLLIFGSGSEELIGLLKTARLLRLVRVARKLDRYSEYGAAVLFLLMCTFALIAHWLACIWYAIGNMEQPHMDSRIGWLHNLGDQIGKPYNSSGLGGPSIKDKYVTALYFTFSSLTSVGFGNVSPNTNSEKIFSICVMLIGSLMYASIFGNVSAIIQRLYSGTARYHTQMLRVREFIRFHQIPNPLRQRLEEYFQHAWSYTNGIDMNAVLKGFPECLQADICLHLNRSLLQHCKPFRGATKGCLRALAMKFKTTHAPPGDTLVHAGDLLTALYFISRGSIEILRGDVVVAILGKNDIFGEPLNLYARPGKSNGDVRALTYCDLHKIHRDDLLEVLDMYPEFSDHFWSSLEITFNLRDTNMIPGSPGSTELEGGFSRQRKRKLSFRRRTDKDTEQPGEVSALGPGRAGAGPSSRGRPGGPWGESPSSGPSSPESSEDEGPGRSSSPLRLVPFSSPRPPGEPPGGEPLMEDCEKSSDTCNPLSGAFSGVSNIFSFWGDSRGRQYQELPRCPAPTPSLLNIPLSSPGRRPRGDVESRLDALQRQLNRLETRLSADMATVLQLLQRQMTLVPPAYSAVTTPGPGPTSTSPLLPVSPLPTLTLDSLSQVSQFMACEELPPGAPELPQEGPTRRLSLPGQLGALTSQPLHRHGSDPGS
# Chain of Peroxisome proliferator-activated receptor gamma (Homo sapiens) (P37231 whole entry, looked up): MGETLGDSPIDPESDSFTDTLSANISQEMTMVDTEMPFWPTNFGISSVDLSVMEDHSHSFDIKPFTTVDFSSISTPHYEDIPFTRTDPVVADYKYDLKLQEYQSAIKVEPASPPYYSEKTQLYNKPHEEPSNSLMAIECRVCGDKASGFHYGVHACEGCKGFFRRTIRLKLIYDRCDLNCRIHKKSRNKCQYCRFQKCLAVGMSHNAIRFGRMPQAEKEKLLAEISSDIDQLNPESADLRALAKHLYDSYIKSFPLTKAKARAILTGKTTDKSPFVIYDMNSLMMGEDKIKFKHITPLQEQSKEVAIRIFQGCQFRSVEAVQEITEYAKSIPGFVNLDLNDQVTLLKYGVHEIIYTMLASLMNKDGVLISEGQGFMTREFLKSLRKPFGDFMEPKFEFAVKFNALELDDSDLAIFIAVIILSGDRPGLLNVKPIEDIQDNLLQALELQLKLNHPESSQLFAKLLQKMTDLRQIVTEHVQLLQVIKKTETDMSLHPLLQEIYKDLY
# Chain of Peroxisome proliferator-activated receptor alpha (Homo sapiens) (Q07869 whole entry, looked up): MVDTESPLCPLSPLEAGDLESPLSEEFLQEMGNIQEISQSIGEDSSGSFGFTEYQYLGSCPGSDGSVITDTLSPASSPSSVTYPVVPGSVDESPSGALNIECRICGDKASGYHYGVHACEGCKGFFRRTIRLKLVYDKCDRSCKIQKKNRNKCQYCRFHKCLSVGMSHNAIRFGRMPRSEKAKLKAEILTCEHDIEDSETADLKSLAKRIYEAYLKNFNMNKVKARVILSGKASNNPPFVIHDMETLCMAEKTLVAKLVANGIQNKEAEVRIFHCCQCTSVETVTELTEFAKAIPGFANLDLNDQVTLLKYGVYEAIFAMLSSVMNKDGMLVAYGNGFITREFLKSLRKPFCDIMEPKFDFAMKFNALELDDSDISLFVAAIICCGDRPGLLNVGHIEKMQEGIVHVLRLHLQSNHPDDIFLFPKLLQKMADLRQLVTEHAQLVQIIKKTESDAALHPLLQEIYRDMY
# Chain of Cytochrome P450 3A4 (Homo sapiens) (P08684 whole entry, looked up): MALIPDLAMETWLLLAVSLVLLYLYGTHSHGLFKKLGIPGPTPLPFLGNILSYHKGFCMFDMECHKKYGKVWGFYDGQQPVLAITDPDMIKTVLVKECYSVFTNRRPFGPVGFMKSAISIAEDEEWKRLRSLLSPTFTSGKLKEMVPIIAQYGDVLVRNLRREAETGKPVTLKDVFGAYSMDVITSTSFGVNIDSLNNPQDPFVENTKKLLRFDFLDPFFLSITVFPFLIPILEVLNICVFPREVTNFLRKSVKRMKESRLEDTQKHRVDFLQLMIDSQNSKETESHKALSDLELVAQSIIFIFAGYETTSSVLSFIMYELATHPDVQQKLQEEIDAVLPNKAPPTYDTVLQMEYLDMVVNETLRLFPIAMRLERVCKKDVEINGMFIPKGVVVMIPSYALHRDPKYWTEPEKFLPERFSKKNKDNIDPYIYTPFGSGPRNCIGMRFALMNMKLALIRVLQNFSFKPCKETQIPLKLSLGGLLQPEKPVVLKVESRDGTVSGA
smiles,measurement,setting,value
CC(=O)OCc1ccc2c(c1)OCO2,Potency,[1],10 µM (active)
same,activation,[2],-1.12% (inactive)
COc1ccccc1[N+](=O)[O-],activation,[2],-1.25% (inactive) and -5.38% (inactive)
same,max response,[3],2.69%
same,Potency,[4],inactive
C#CCC1=C(C)[C@H](OC(=O)[C@H]2[C@H](C=C(C)C)C2(C)C)CC1=O,activation,[2],1.85% (inactive)
same,outcome,[5],inactive
same,max response,[6],25.2%
same,Potency,[7],inactive
same,Potency,[8],inactive
same,Potency,[9],inactive
same,outcome,[10],inactive
same,max response,[3],11.7%
same,Potency,[4],inactive
same,Potency,[11],inactive
same,max response,[12],-0.262%
same,max response,[13],-4.47% (inactive)
same,activity change % (negative = inhibition),[14],-5.41% (inactive)
same,Potency,[15],61.1 µM (active)
same,activation,[16],1.18% (inactive)
same,activation,[17],9.06% (inactive)
same,max response,[18],3.44% (inactive)
same,Potency,[19],inactive
same,max response,[20],-1.44% (inactive)
same,max response,[21],-10.8% (inactive)
same,Potency,[22],inactive
c1ccccc1,activation,[2],-0.124% (inactive) [middle of 4 runs]
same,max response,[6],-9.22% and -21.5% and 24.9%
same,Potency,[7],inactive
same,max response,[3],-2.6% and -9.93% and -11.1%
same,Potency,[4],inactive
same,Potency,[23],inactive
same,Potency,[24],inactive
CCCCC(CC)COC(=O)CCCCC(=O)OCC(CC)CCCC (stereo unspecified),activation,[2],-0.368% (inactive) and -0.458% (inactive)
same,outcome,[5],inactive
same,activity change % (negative = inhibition),[14],4.91% (inactive)

# From PubChem BioAssay (NCATS)
